Reference: PubChem BioAssay
“And” between values parts separate entries of the source, which are not always exact repeats. Identical values can stand only once.

Test: sensitizers of A549 cells to miR-34 induction, primary screen, imaging, A549 dox-inducible miR-34, nuclei and caspase counts (AID 1347080); further: test concentration not given here
Conditions: A549 miR-34 inducible, Hoechst nuclei count, 48 h; measured here: total cells with miR-34 induction; stronger effect = lower value

| SMILES | cell count |
| --- | --- |
| O=c1cc(-c2ccccc2)oc2ccccc12 | 7170 |
| O=c1[nH]c(=O)c2[nH]cnc2[nH]1 | 8870 |
| Cc1ccc(-n2cc(-c3nc4c(cnn4Cc4cccnc4)[nH]3)cn2)cc1 | 7150 |
| CN(C)c1ccc(N=Nc2ccccc2C(=O)O)cc1 | 2520 |
| CCCn1ncc(-c2ccnc(NCc3cc(CC)no3)n2)c1C | 6710 |
| CCc1nc(NC(=O)NC(c2ccccc2)c2ccccc2)nn1C | 6610 |
| NS(=O)(=O)c1ccc(CCC(=O)O)cc1 | 8780 |
| O=C(O)CCCCc1ccccc1 | 9010 |
| O=c1[nH]cnc2c1ncn2C1CCC(CO)O1 (stereo not drawn) | 9660 and 7790 |
| Cc1cc(-c2cnn(C)c2)nc(N)n1 | 8800 |
| O=C(O)c1ccccc1C(=O)O | 8620 |
| O=C(O)c1cnn(-c2ccccc2)c1 | 8690 |
| CC1OC(OCC2OC(Oc3c(-c4ccc(O)c(O)c4)oc4cc(O)cc(O)c4c3=O)C(O)C(O)C2O)C(O)C(O)C1O (stereo not drawn) | 10400 and 8400 |
| O=C1CCCc2occ(C(=O)N3CCc4[nH]nc(Cc5ccccc5)c4C3)c21 | 9440 |
| CC(=O)NCC1CN(c2ccc(N3CCOCC3)c(F)c2)C(=O)O1 (stereo not drawn) | 6880 and 7480 |
| Cc1cc2nc3[nH]c(=O)[nH]c(=O)c3nc2cc1C | 7820 |
| Cc1nn(C)cc1-c1ccnc(NCc2nc(-c3ccccc3)no2)n1 | 7970 |
| CCCc1cn(CC2CCCN(C(=O)c3nc4ncccn4n3)C2)nn1 (stereo not drawn) | 9000 |
| Cc1cn(C2C=CC(CO)O2)c(=O)[nH]c1=O (stereo not drawn) | 8970 and 7330 |
| c1ccc2c(CCc3ccncc3)c[nH]c2c1 | 7350 |
| CN1CCN(Cc2ccc(-c3nc(-c4cccnc4)cc(=O)[nH]3)cc2)CC1 | 8750 |
| COc1ncccc1C(=O)N1CCOc2ccccc21 | 8450 |
| COc1ccc(F)c(-c2cccc(N)n2)c1 | 8940 |
| O=C1CN(C(=O)c2ccncc2)CCN1Cc1ccc2c(c1)OCO2 | 9040 |
| Cc1nc(NC(=O)NCc2cccc(Cl)c2)nn1C | 8140 |
| NC(=O)Cc1c[nH]c2ccccc12 | 8170 |
| Cc1ncsc1-c1ccn(CC(=O)Nc2ccnn2Cc2cccs2)n1 | 6540 |
| Nc1ccn(C2CCC(CO)O2)c(=O)n1 (stereo not drawn) | 9800 and 8610 |

Same assay, conditions: A549 miR-34 inducible, Hoechst nuclei count, 48 h; measured here: total cells without miR-34 induction

| SMILES | cell count |
| --- | --- |
| CCOC(=O)c1c(C)nn(-c2ccc(OC)cc2)c1C | 8620 |
| O=c1c(-c2ccc(O)cc2)coc2cc(OC3OC(CO)C(O)C(O)C3O)ccc12 (stereo not drawn) | 5490 |
| O=C(O)Cc1c[nH]c2ccccc12 | 9090 |
| O=C(O)c1cnc(-c2ccccc2)[nH]1 | 9570 |
| O=C(Nc1c[nH]c2ccccc12)c1cc(-c2ccc(F)cc2)n[nH]1 | 8510 |
| Cc1ccc2c(C(=O)N(C)C(C)C)cc(-c3cnc(C(C)C)nc3)nc2c1 | 7940 |
| COc1cc(F)c(-c2nc3c(cnn3Cc3cccs3)[nH]2)c(F)c1 | 7760 |
| Cc1ccc(Sc2cccc3nc(N)nc(N)c23)cc1 | 3570 |
| CCn1c2ccccc2c2cc(CNC)ccc21 | 8640 |
| CN(C)C(=O)CN(C)C(=O)c1cccc(Nc2ncnc3c2cnn3C)c1 | 9990 |
| Cn1c(=O)c2c(nc(N3CCNCC3)n2Cc2ccccc2)n(C)c1=O | 9410 |
| O=c1cc(-c2ccccc2)oc2ccccc12 | 8370 |
| O=c1[nH]c(=O)c2[nH]cnc2[nH]1 | 9950 |
| Cc1ccc(-n2cc(-c3nc4c(cnn4Cc4cccnc4)[nH]3)cn2)cc1 | 8340 |
| CN(C)c1ccc(N=Nc2ccccc2C(=O)O)cc1 | 3400 |
| CCCn1ncc(-c2ccnc(NCc3cc(CC)no3)n2)c1C | 7960 |
| CCc1nc(NC(=O)NC(c2ccccc2)c2ccccc2)nn1C | 7400 |
| NS(=O)(=O)c1ccc(CCC(=O)O)cc1 | 9960 |
| O=C(O)CCCCc1ccccc1 | 9830 |
| O=c1[nH]cnc2c1ncn2C1CCC(CO)O1 (stereo not drawn) | 11100 and 8920 |
| Cc1cc(-c2cnn(C)c2)nc(N)n1 | 10300 |
| O=C(O)c1ccccc1C(=O)O | 9850 |
| O=C(O)c1cnn(-c2ccccc2)c1 | 9840 |
| CC1OC(OCC2OC(Oc3c(-c4ccc(O)c(O)c4)oc4cc(O)cc(O)c4c3=O)C(O)C(O)C2O)C(O)C(O)C1O (stereo not drawn) | 11000 and 9230 |
| O=C1CCCc2occ(C(=O)N3CCc4[nH]nc(Cc5ccccc5)c4C3)c21 | 9640 |
| CC(=O)NCC1CN(c2ccc(N3CCOCC3)c(F)c2)C(=O)O1 (stereo not drawn) | 7500 and 7630 |
| Cc1cc2nc3[nH]c(=O)[nH]c(=O)c3nc2cc1C | 8530 |
| Cc1nn(C)cc1-c1ccnc(NCc2nc(-c3ccccc3)no2)n1 | 9490 |
| CCCc1cn(CC2CCCN(C(=O)c3nc4ncccn4n3)C2)nn1 (stereo not drawn) | 10400 |
| Cc1cn(C2C=CC(CO)O2)c(=O)[nH]c1=O (stereo not drawn) | 9320 and 7840 |
